Several values for one entry are separate records, joined by “and”; a condition that tells them apart may be missing. Equal entries are not always repeated. The whole screen tested about 310,000 compounds, of which about 11,000 (3.5%) were called active. Inconclusive results (about 4%) are left out. Calls come from the whole dose curve; as a rule, active = well fitted inhibition curve with a large enough effect; inconclusive = small, poorly fitted or top-dose-only effect, or another doubt; inactive = no such curve, though single readings can be large or run the other way. Shown is part of a subset that was picked to be rich in actives.
These compounds were tested against 4'-phosphopantetheinyl transferase ffp (Bacillus subtilis) (UniProt Q9F4F7) (assay: qHTS Assay for Inhibitors of Bacillus subtilis Sfp phosphopantetheinyl transferase (PPTase)). Conditions: Biochemical Sfp PPTase activity.
Source text: Assay Submitter: Michael Burkart, University of California, San Diego
Screening Center PI: Austin, C.P.
Screening Center: NIH Chemical Genomics Center [NCGC]
The covalent attachment of a phosphopantetheinyl (4'-PP) arm to a variety of synthases and other proteins is a key posttranslational protein modification. The 4'-PP is installed on the proteins post-translationally from coenzyme A (CoA) on a conserved serine residue by action of phosphopantetheinyl transferase (PPTase) enzymes. Phosphopantetheinylation is essential for synthase activity, and removal of the PPTase gene precludes natural product synthesis in microorganisms, or in the case of fatty acid biosynthesis, renders the organism unviable. PPTase enzymes belong to a distinct structural superfamily. Within bacteria, these enzymes are grouped into two classes based upon primary structure, the AcpS-Type and Sfp-Type PPTases.
Sfp-type PPTases, corresponding to an activator of surfactin production in Bacillus subtilis, are responsible for modifying type I polyketide and nonribosomal peptide synthases of prokaryotes. Sfp-type PPTases are responsible for the activation of a variety of pathogen-associated virulence factors. Among these compounds are toxins such as mycolactone from Mycobacterium ulcerans, siderophores such as vibriobactin from Vibrio cholerae or mycobactin from Mycobacterium tuberculosis, as well as the mycolic acids which form the waxy cell wall of Mycobacteria. The biosyntheses of these natural products are considered attractive targets for drug design.
In search of small molecule Sfp-PPTase inhibitors, a fluorescence quenching assay was developed for detection of Bacillus subtilis Sfp-PPTase enzymatic activity in a miniaturized high-throughput format. The consensus ybbr acceptor peptide […] was N-terminally labeled with Black Hole Quencher-2 (BHQ-2) and used in combination with rhodamine-labeled coenzyme A as a co-substrate.
Inhibition of Sfp-PPTase was detected by recording the fluorescence intensity change over a 30-minute reaction period at a 525 nm excitation and 598 nm emission. Reagents were supplied by Michael Burkart and Timothy Foley, University of California at San Diego.
This BioAssay deposition is for validation of the developed Sfp-PPtase assay.
Assay Buffer: 50 mM Hepes-Na pH 7.6, 10 mM MgCl2, 0.01% Nonidet P-40, and 0.01% BSA.
3 uL of Sfp-PPTase enzyme (final concentration 15 nM) and 1 uL of substrate mixture (final concentration for rhodamine-CoA and BHQ-2-YbbR 5 uM and 12.5 uM, respectively) dispensed in columns 1, 2, 5 - 48. Columns 1 and 2 used to generate neutral control (uninhibited reaction)
Three uL of reagents, consisting of buffer (in columns 3 and 4 as negative control) and Sfp-PPTase (in columns 1, 2, 5 - 48) were dispensed into 1,536-well Greiner black solid bottom plate. Compounds (23 nL) were transferred via Kalypsys pintool equipped with 1,536-pin array. The plate was incubated for 15 min at room temperature, followed by the addition of 1 uL substrate to start the reaction. The plate was then centrifuged at 1000 rpm for 15 seconds, and the fluorescence intensity recorded on a ViewLux High-throughput CCD imager (Perkin-Elmer) using standard BODIPY optics (525 nm excitation and 598 nm emission). The plate was then incubated for 30 minutes, and a second read on the ViewLux was performed. The fluorescence intensity difference over the 30-minute period was used to calculate the respective reaction rate for each well.
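Note: the enzyme is Sfp with the accession as filed and its product quenches rhodamine fluorescence.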
Potency is the fitted concentration of half-maximal effect.
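Throughout, for Largest response in the series, negative = inhibition: 0% = enzyme reaction without inhibitor and -100% = no enzyme wells.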

Largest response in the series, negative = inhibition, inactive:
O=[N+]([O-])c1ccc(O)c(/C=N/Nc2ccccc2[N+](=O)[O-])c1 -9.69%, Cc1cc(C)c(S(=O)(=O)N(C)CC(=O)NCC2CCCO2)c(C)c1 (stereo not given) 16.6%, Cc1ccc(S(=O)(=O)N2CCC3(CC2)OCCO3)c(C)c1 19.7%, CC1CCN(C(=O)c2ccc3c(c2)NC(=O)CN3)CC1 6.69%, Cc1ccc(OCC(=O)NC(C)c2ccccc2)cc1C (stereo not given) -3.78%, CCOC(=O)C1=C(CN2CCc3ccccc32)NC(=O)NC1c1cccc([N+](=O)[O-])c1 (stereo not given) 3.8%, O=C(c1cccc([N+](=O)[O-])c1)N1CCN(C(=O)c2ccco2)CC1 3.81%, CN(C(=O)CCN1C(=O)/C(=C/c2ccccc2F)SC1=S)C1CCS(=O)(=O)C1 (stereo not given) 1.57%, Cc1ccc(S(=O)(=O)/N=C(/Nc2ccccn2)c2ccc(Cl)cc2)cc1 -17.5%, COc1cc(-c2c(-c3ccc4c(c3)OCO4)noc2C)ccc1F -12.4%, O=C(c1ccc2ccccc2n1)N1CCN(c2ccccc2Cl)CC1 -10.1%, COc1ccc2[nH]c(=O)c(C3c4cc(OC)c(OC)cc4CCN3C(=O)c3ccco3)cc2c1 (stereo not given) -2.97%, O=C(Nc1ccc2nccnc2c1)c1ccco1 15.4%, CS(=O)(=O)c1ccc2nc(NC(=O)CN3CCCCCC3)sc2c1 -29.2%, O=C(CCCC(=O)N1CCN(c2cccc(Cl)c2)CC1)c1ccccc1 -3.1%, Cc1cc(C)nc(N/N=C/c2c(C)oc3ccccc23)n1 -2.54%, Cc1ccn2c(=O)c(C(=O)NCCC3=CCCCC3)c(O)nc2c1 -5.56%, COc1ccc(NC(=O)CC(NC(C)c2ccccc2)C(=O)O)cc1 (stereo not given) -9.65%, CCCCn1c(N)c(N(CCOC)C(=O)c2oc3ccc(OC)cc3c2C)c(=O)[nH]c1=O 15.3%, CCOC(=O)C1=C(C)Nc2sc(C(=O)c3ccc(Br)cc3)c(N)c2C1c1ccc(C(=O)OC)cc1 (stereo not given) 15.8%, COc1ccc(C(=O)CSc2nnc(COc3ccccc3)n2Cc2ccco2)cc1 -23.6%, CNc1ccc(NC(C)=O)cc1[N+](=O)[O-] 18.8%, COc1ccccc1NC(=O)CCC(=O)N1CC(C)Oc2ccc(C)cc21 (stereo not given) 6.52%, COc1ccc2[nH]cc(CCN3C(=O)c4ccc(C(=O)O)cc4C3=O)c2c1 20.2%, COc1ccc(OC)c(CCNC(=O)CCn2ccc3cc(S(=O)(=O)N4CCCC4)ccc32)c1 4.91%, O=C(CNC(=O)C(c1ccccc1)c1ccccc1)N/N=C\c1ccc2c(c1)OCO2 -10.2%, COc1cccc(OCc2cc(C(=O)N3CCN(C(=O)c4ccco4)CC3)no2)c1 10.6%, COc1ccc(CNC(=O)CCN2C(=O)c3ccccc3C2=O)cc1 10.6%, O=C(CCCN1C(=O)/C(=C/c2ccccc2)SC1=S)Nc1ccc(O)cc1 12.2%, Cc1onc(C(=O)NN)c1C(=O)N1CCN(C(c2ccccc2)c2ccccc2)CC1 1.91%, CN(C)CCCNC(=O)c1cc(C(=O)Cc2ccc(Cl)cc2)c[nH]1 3.87%, Brc1ccccc1/C=N/Nc1nc2ccccc2o1 -1.43%, CCOc1cc(/C=N/O)ccc1OCc1ccccc1F 2.28%, CCN1CCN(c2sc(S(C)(=O)=O)nc2S(=O)(=O)c2ccc(Cl)cc2)CC1 14.2%, COc1ccc(N2C(=O)C(Cc3ccccc3)NC2=S)cc1 (stereo not given) 6.01%, Cc1ccc2c(c1)N(S(=O)(=O)c1cc(-c3cc(C)no3)ccc1C)CCO2 -4.57%, C/C(=N/NC(=O)CSc1ccccn1)c1ccc([N+](=O)[O-])cc1 0.345%, NC(N)=N/N=C/c1ccc(Cl)c([N+](=O)[O-])c1 6.82%, COc1ccc(N(Cc2cc3ccc(C)cc3[nH]c2=O)S(=O)(=O)c2ccccc2)cc1 6.39%, O=C(CSc1nnc(-c2cccs2)n1-c1ccccc1)NCc1ccco1 14.2%, COc1cc2c(cc1OC)[C@@H](Cc1cc(OC)c(OC)c(OC)c1)[N+](C)(CCCOC(=O)CC/C=C/CCC(=O)OCCC[N+]1(C)CCc3cc(OC)c(OC)cc3[C@H]1Cc1cc(OC)c(OC)c(OC)c1)CC2 (stereo not given in full) -3.12%, CCOC(=O)c1c(NC(=O)/C=C/c2ccco2)sc(C)c1C -8.04%, Oc1oc(-c2ccccc2Br)nc1/C=N/c1ccccn1 -0.12%, Cc1ccc(NC(=O)C2CCCN2S(=O)(=O)c2cccc3cccnc23)c(C)c1 (stereo not given) 10.9%, COC(=O)c1cc(S(=O)(=O)N2CCN(c3cc(C)ccc3C)CC2)c[nH]1 24.2%, Cn1nccc1/C=N\NC(=O)c1ccc(Cl)cc1 9.85%, CCc1c(C)sc(NC(=O)c2ccc(Br)o2)c1C(=O)OC -4.91%, CC(=O)Oc1c2c(c3c(c1CC=C(C)C)O[C@@]14C(=CC5CC1C(C)(C)OC4(C/C=C(\C)C(=O)O)C5=O)C3=O)OC(C)(CCC=C(C)C)C=C2 (stereo not given in full) -62.7%, Brc1ccc(-c2nn[nH]n2)cc1 19%, Nc1nc2nc(Cl)[nH]c2c(=O)[nH]1 -9.02%, CCOC(=O)c1sc2nc(CSc3ccccc3)[nH]c(=O)c2c1C 1.58%, COc1ccccc1NC(=O)CSc1nnc(CNC(=O)c2ccccc2F)o1 15.2%, C=CCOc1cccc(CNCc2cccnc2)c1 -13.5%, N#Cc1ccsc1NC(=O)CN1CCN(S(=O)(=O)c2cc(Cl)ccc2Cl)CC1 -21.5%, CC(C(=O)NC1CCS(=O)(=O)C1)N1C(=O)/C(=C/c2ccc(Cl)cc2)SC1=S (stereo not given) -16.1%, CCOC(=O)N1CCN(C(=O)C(C)NC(=O)c2ccco2)CC1 (stereo not given) 26.5%, COc1ccc2c(C)cc3nnnn3c2c1 7.5%, c1ccc(Nc2n[nH]nc2-c2ccccc2)cc1 1.39%, OCC(CO)NC1C[C@](O)(CO)[C@@H](O)[C@H](O)[C@H]1O (stereo not given in full) 7.78%, NS(=O)(=O)c1ccc(CCNC(=O)c2nc(CS(=O)(=O)c3ccc(Cl)cc3)no2)cc1 13.4%, Cc1[nH][nH]c(=O)c1C(c1ccc2c(c1)OCO2)c1c(C)[nH][nH]c1=O 5.9%, COc1ccc(N(CC(=O)NCc2ccc(F)cc2)C(=O)CCC(=O)Nc2nccs2)cc1 -11.5%, COc1cccc(-c2coc3cc4oc(=O)c(CC(=O)O)c(C)c4cc23)c1 3.72%, Cc1cc2c(cc1S(=O)(=O)CCC(=O)NCc1ccccc1)OCC(=O)N2 18.5%, Cc1ccc(NC(=O)[C@H](Cc2ccccc2)NC(=O)C2CCNCC2)cc1 1.09%, CCc1nonc1NC(=O)c1oc2ccc(Cl)cc2c1C -4.03%, C=CCn1c(SCc2c(C)noc2C)nc2sc3c(c2c1=O)CCC(C)C3 (stereo not given) -23.8%, CSc1cc(C)[nH]c(=O)n1 7.92%, COc1ccc2[nH]c(C(=O)N3CCN(C)CC3)c(C)c2c1 10.8%, COC(=O)c1c(C)[nH]c(C)c1-c1ccc([N+](=O)[O-])cc1 9.93%, CS(=O)(=O)n1nc(-c2ccco2)nc1N 23.7%, Cc1ccc2c(c1)C(c1ccccc1)N(C(=O)c1ccc(F)cc1)CC(=O)N2 (stereo not given) -5.97%, COc1ccc(NC(=O)c2ccco2)cc1NC(=O)c1ccc(C#N)cc1F 6.39%, COc1cc(C(=O)NCc2cc3cc(Cl)ccc3n2C)cc(OC)c1OC 9.69%, O=C(Nc1ccccc1Cl)Nc1cccc2cccnc12 2.31%, O=C(c1ccc(S(=O)(=O)c2ccccc2)cc1)N1CCCCCC1 -3.64%, O=C(NCc1cc(F)cc(C(F)(F)F)c1)C1CCC(=O)N(C2CCCC2)C1 (stereo not given) 6.77%

Potency, active:
Cn1c(SCc2nc3ccccc3s2)nnc1-c1ccc2c(c1)OCO2 14.1 µM, O=C(Nc1ccc(S(=O)(=O)N2CCOCC2)cc1)c1ccc2ncsc2c1 50.1 µM, COc1ccccc1N1CC(C(=O)Nc2nnc(SCC(=O)NCC3CCCO3)s2)CC1=O (stereo not given) 50.1 µM, Cc1cnc(CNc2ncncc2-c2ccccc2Cl)cn1 79.4 µM, COc1ccc(C(=O)NNC(=O)c2cnccn2)cc1[N+](=O)[O-] 44.7 µM, O=C(Oc1ccccc1C(=S)N1CCCCC1)c1cc([N+](=O)[O-])cc([N+](=O)[O-])c1 31.6 µM, CN1CCN(CCCCOc2ccccc2-c2ccccc2)CC1 56.2 µM, C/C(=N\NC(N)=S)c1ccncc1 79.4 µM, CSc1n[nH]c(=S)n1N 44.7 µM, Cc1ccc(/C=C/C(=O)Nc2ccc([N+](=O)[O-])c(NC(=O)/C=C/c3ccc(C)o3)c2)o1 17.8 µM, O=C(CC(n1cncn1)C(Cl)(Cl)Cl)c1ccc([N+](=O)[O-])cc1 (stereo not given) 44.7 µM, CCOC(=O)c1c(NC(=O)C2(C)Cc3ccccc3C(=O)O2)sc2c1CCCC2 (stereo not given) 35.5 µM, CCOC(=O)c1cc2n(c1N)-c1ccccc1C2=O 8.91 µM, CCCCn1c(SCC(=O)NCC2CCCO2)nc2ccc(N3CCOCC3)cc2c1=O (stereo not given) 39.8 µM, Oc1cc2c(cc1O)CN(C(=S)NCCc1ccc(Cl)cc1)CCC2 56.2 µM and 44.7 µM, O=Cc1c(Nc2ccccc2Cl)nc2ccccn2c1=O 31.6 µM, CCc1ccccc1N(CC(=O)NCCSCc1ccco1)S(C)(=O)=O 17.8 µM, O=[N+]([O-])c1ccc(N2CCN(c3ccc(O)cc3)CC2)c(Cl)c1 50.1 µM
